LASV entry inh – Lassa virus entry inhibition. AID 540256. 1.2% of 300,000 active. Potency, µM (doses to about 37.9 µM), without a hit: at the top dose activity change, negative = inhibition, usual class: inhibitors. Lassa virus pseudotype entry inhibition, cell reporter; calls by dose curve; tested in HEK293 cells; further: nearly all actives have a fitted effect of over 50% in size
FMDV inh – foot and mouth disease virus antiviral activity. FMDV antiviral cell-based qHTS. 1.2% of 410,000 active. Potency, µM (series often up to 57.9 µM), for inactives: top-dose activity change, negative = inhibition, most hits filed as inhibitors; calls by dose curve; tested in HEK293T cells; further: read-out not given here; nearly all actives have a fitted effect of over 45% in size
Marburg entry inh – Marburg virus entry inhibition; Potency, µM (doses to about 37.8 µM), for the others: at the highest dose activity change, negative = inhibition, hits mostly inhibitors; 1.8% of 300,000 active; Marburg virus pseudotyped entry inhibition, cell reporter; AID 540276; calls by dose curve; tested in HEK293 cells
Sm TGR inh – S. mansoni TGR enzyme inhibition. purified TGR, DTNB reduction, TNB absorbance 405 nm. AID 485364. Potency, µM (doses to about 114 µM), for inactives: at the top dose activity change, negative = inhibition, most hits filed as inhibitors. 3% of 360,000 active; further: nearly all actives have a fitted effect of over 60% in size
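Kinetic colorimetric format: TGR-catalysed, NADPH-driven DTNB reduction monitored via TNB absorbance. Enzyme dispensed at 20 nM; compound exposure 15 min at room temperature before reaction start.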
HCV inh – HCV inhibition | Huh7.5.1 HCVcc-Cre infection, luciferase reporter, 44 h | Potency, µM (top dose mostly 41.8 µM), inactives show top-dose activity change, negative = inhibition, usual class: inhibitors | 3.4% of 340,000 active | AID 651820
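Infectious HCV cell culture screen: compound-treated cells (1,000/well, pre-plated 4 h) are infected with HCVcc-Cre at roughly 0.5 moi and grown 44 h. Infection is quantified by luciferase signal after 15 min substrate incubation at room temperature.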
RE007 growth inh – less growth of the S. pombe RE007 Vpr strain; AID 651644; 0.21% of 360,000 active; Potency, µM (titrated, usually from 92.2 µM), for inactives: at the highest dose activity change, negative = less growth, actives largely listed as inhibitors; S. pombe RE007 Vpr strain, BacTiter-Glo ATP luminescence, 24 h; active means well fitted falling curve with a large enough effect; inconclusive means small, poorly fitted or top-dose-only effect; inactive means no such curve, though single readings can be large or run the other way; further: nearly all actives have a fitted effect of over 50% in size
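Fission yeast strain RE007, carrying one chromosomally integrated HIV-1 vpr copy, was seeded at OD 0.01 in PMG+AL medium with 23 nL pinned compound. After 24 h at 30 °C and 99% humidity, viability was read by BacTiter-Glo luminescence.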
* marks the source's active call; other numbers are inactive results; ? = inconclusive; nt = no result given; [ ] = dose if it differs, or a comment. The list is not random: actives were taken first. Their share in the collection is about 7.2%. Unless noted, the call rests on the fitted dose curve; in most records, active means well fitted curve in the direction sought with a large enough effect; inconclusive means small, poorly fitted or top-dose-only effect, or another doubt; inactive means no such curve, though single readings can be large; an effect the other way counts as inactive or inconclusive. On the % scale 0 is the no-effect control and ±100 the full control effect; potency means the concentration at half of the fitted maximal effect.

SMILES | LASV entry inh | FMDV inh | Marburg entry inh | Sm TGR inh | HCV inh | RE007 growth inh
Cc1ccc(NC(=O)CN2C(=O)N/C(=C/c3ccc(C)s3)C2=O)cc1 | -4% | -19% | 17% | -20% | ? | -22%
COC(=O)C1=C(c2ccc(F)cc2OCc2ccccc2)C[C@@H]2CC[C@H]1N2C(=O)NCc1ccccc1 | nt | -28% | nt | -1% | -28% | 1%
CCOC(=O)C1CCCN(C(=S)Nc2ccc(S(=O)(=O)N3CCOCC3)cc2)C1 (centres undefined) | -22% | -7% | -16% | nt | -24% | -3%
O=[N+]([O-])c1ccc(-c2nc(-c3ccc(F)cc3)c(-c3ccncc3)[nH]2)cc1 | ? | nt | 8.2µM* | nt | nt | nt
Cc1ccc(-c2cc(-c3ccccc3O)nc(N/N=C/c3cccnc3)n2)cc1 | -22% | nt | -13% | 8% | 0.56µM* | 13%
O=C(Nc1ccccc1F)Nc1cccc2ccc(O)cc12 | nt | 18% | nt | 32µM* | ? | nt
Cc1cccc(OCC(=O)Nc2ccc(S(=O)(=O)N(Cc3ccccc3)c3ccccc3)cc2)c1 | -5%[46.1 µM] | -29% | 2%[46.1 µM] | -1% | nt | nt
COc1cc(-c2nc3nc(C)cc(C)n3c2Nc2ccc(Cl)cc2)ccc1O | ? | -6% | -8%[46.1 µM] | -21% | nt | nt
O=c1cc2c(nn1Cc1c(Cl)cccc1Cl)-c1ccccc1CC2 | 0% | -25% | ? | -13% | 25µM* | -8%
CC1(C)CC(=O)C(C=NCCN2CCN(C(=O)Cc3ccc(Cl)cc3)CC2)=C(O)C1 | -5% | 4% | 0% | ? | 2% | 13%
COC(=O)c1cc(Sc2c(Cl)cccc2Cl)ccn1 | -24% | -14% | 11µM* | nt | 14% | 16%
COc1ccc(C(=O)NCC(c2cccs2)S(=O)(=O)c2cccs2)cc1 (centres undefined) | -11%[46.1 µM] | -13% | nt | -27% | nt | nt
COc1ccc(S(=O)(=O)Nc2ccc3cn[nH]c3c2)cc1C | 2% | 0% | ? | -1% | -20% | 12%
O=C1C2=C(CCCC2)C(=O)N1c1cccc(OCCBr)c1 | -2% | -1% | 6% | 45µM* | 5% | ?
Fc1ccc(C(OCCN2CCN(CCCc3ccccc3)CC2)c2ccc(F)cc2)cc1 | 3.7µM* | ? | 7.1µM* | nt | nt | nt
C=CCNc1nc(N)c(C(=C(C#N)C#N)c2ccc(Br)cc2)s1 | ? | 5.6µM* | ? | -14% | ? | -4%
CC(C)(C)OC(=O)C[C@@H]1C/C=C\C[C@H](CC(=O)N(CCO)Cc2ccccc2)C(=O)N2CCC[C@H]2COC1=O | nt | -22% | nt | nt | 1.1µM* | 1%
COc1ccc(NC(=O)c2noc3c2CSc2ccccc2-3)cc1Cl | ? | 11% | -16%[46.1 µM] | 7% | nt | nt
COc1ccc(NC(=O)CN(C)C(=O)Cc2ccc(-c3ccccc3)cc2)cc1 | -3% | -8% | 9% | -7% | ? | ?
CCc1nc2ccc(C(=O)N3CCN(c4ccc([N+](=O)[O-])cc4)CC3)cc2nc1CC | nt | ? | nt | -25% | 13µM* | 23%
Cc1cc2ccccn2c1C(=O)c1ccc(NN)c([N+](=O)[O-])c1 | ? | 4% | 8.9µM* | -1% | -21% | 5%
CCOC(=O)CNC(=O)CSc1nnc(NC(=O)c2ccc(C)cc2)s1 | ? | -60% | 6.3µM* | 14% | 4% | -11%
CCOc1ccc(CNCc2c(C(=O)O)n(Cc3ccccc3F)c3cc(OC)ccc23)cc1 | -12%[46.1 µM] | -13% | nt | -10% | nt | nt
Cc1ccc(CSC2=Nc3ccccc3C3=NC(CCC(=O)NC4CCCCC4)C(=O)N23)cc1 (centres undefined) | 13%[46.1 µM] | ? | nt | -3% | nt | nt
CC1CCC(NC(=O)c2ccc3c(c2)N(Cc2ccccc2F)C(=O)c2ccccc2S3=O)CC1 (centres undefined) | -12%[46.1 µM] | 8% | -28%[46.1 µM] | 9% | nt | nt
S=c1[nH]nc(-c2ccncc2)n1Cc1ccco1 | -4% | 1% | 26% | -32% | 15% | -1%

Bioassay records as filed in PubChem.
